Results published in PubChem BioAssay AID1159580 (chemical genetic matrix, 2015).
The whole screen tested about 5,500 compounds, of which about 2,000 (36%) were called active. About 18% were inconclusive and are not listed. Cut-off read from the data, not from the text of the source: active = normalized growth mostly below about 0.91 (no sharp cut-off); inconclusive = no clear call, values can overlap the other calls; inactive = mostly above about 0.92. This is one part of the list.

Assay: chemical genetic growth profiling, strain panel (AID 1159580);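 note: tested at 20 µM; growth read once vehicle control cultures reached saturation at 30 °C; 1 = growth at the plate median or of vehicle wells; lower values mean less growth of the strain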
Conditions: growth OD

Measured: normalized growth

C1CCN2C[C@@H]3C[C@H](CN4CCCC[C@@H]34)[C@H]2C1
inactive: S. cerevisiae deletion strains, locus YJR066W, strain TOR1, active compounds read low 0.988 | S. cerevisiae deletion strains, locus YJR075W, strain HOC1, active compounds read low 1.01 | S. cerevisiae deletion strains, locus YKL009W, strain mrt4, active compounds read low 0.994 | S. cerevisiae deletion strains, locus YKL068W, active compounds read low 0.999 | S. cerevisiae deletion strains, locus YKL085W, strain MDH1 (second series), active compounds read low 1.02 | S. cerevisiae deletion strains, locus YKL085W, strain MDH1, active compounds read low 1.02 | S. cerevisiae deletion strains, locus YKL160W, strain elf1, active compounds read low 0.987 | S. cerevisiae deletion strains, locus YKL190W, strain CNB1, active compounds read low 1.02 | S. cerevisiae deletion strains, locus YKR001C, strain vps1, active compounds read low 0.996 | S. cerevisiae deletion strains, locus YKR026C, strain gcn3, active compounds read low 1.01 | S. cerevisiae deletion strains, locus YKR091W, strain srl3, active compounds read low 1 | S. cerevisiae deletion strains, locus YLL001W, strain dnm1, active compounds read low 0.999 | S. cerevisiae deletion strains, locus YLL026W, active compounds read low 1.01 | S. cerevisiae deletion strains, locus YLL041C, strain sdh2, active compounds read low 0.999 | S. cerevisiae deletion strains, locus YLR027C, strain aat2, active compounds read low 0.992 | S. cerevisiae deletion strains, locus YLR039C, strain RIC1, active compounds read low 1.06 | S. cerevisiae deletion strains, locus YLR058C, strain SHM2, active compounds read low 1.01 | S. cerevisiae deletion strains, locus YLR102C, strain apc9, active compounds read low 0.993 | S. cerevisiae deletion strains, locus YLR113W, strain HOG1, active compounds read low 1.01 | S. cerevisiae deletion strains, locus YLR221C, strain rsa3, active compounds read low 1.03 | S. cerevisiae deletion strains, locus YLR258W, strain gsy2, active compounds read low 1.01 | S. cerevisiae deletion strains, locus YLR262C, strain YPT6 (second series), active compounds read low 1.04 | S. cerevisiae deletion strains, locus YLR262C, strain YPT6, active compounds read low 1.1 | S. cerevisiae deletion strains, locus YLR268W, strain sec22, active compounds read low 0.996 | S. cerevisiae deletion strains, locus YLR320W, strain mms22, active compounds read low 1.04 | S. cerevisiae deletion strains, locus YLR330W, strain CHS5, active compounds read low 1.02 | S. cerevisiae deletion strains, locus YLR342W, strain FKS1 (second series), active compounds read low 0.996 | S. cerevisiae deletion strains, locus YLR342W, strain FKS1, active compounds read low 1 | S. cerevisiae deletion strains, locus YLR357W, strain rsc2, active compounds read low 1.02 | S. cerevisiae deletion strains, locus YLR370C, strain arc18, active compounds read low 1.01 | S. cerevisiae deletion strains, locus YLR371W, strain rom2, active compounds read low 0.999 | S. cerevisiae deletion strains, locus YLR384C, strain iki3, active compounds read low 1.01 | S. cerevisiae deletion strains, locus YLR418C, strain cdc73, active compounds read low 0.98 | S. cerevisiae deletion strains, locus YML016C, strain PPZ1, active compounds read low 0.997 | S. cerevisiae deletion strains, locus YML032C, strain rad52, active compounds read low 0.994 | S. cerevisiae deletion strains, locus YML120C, strain ndi1, active compounds read low 1.01 | S. cerevisiae deletion strains, locus YML124C, strain tub3, active compounds read low 1.01 | S. cerevisiae deletion strains, locus YMR058W, strain fet3, active compounds read low 1.01 | S. cerevisiae deletion strains, locus YMR078C, strain ctf18, active compounds read low 1 | S. cerevisiae deletion strains, locus YMR125W, strain sto1, active compounds read low 0.995 | S. cerevisiae deletion strains, locus YMR129W, active compounds read low 1.03 | S. cerevisiae deletion strains, locus YMR205C, strain PFK2, active compounds read low 0.997 | S. cerevisiae deletion strains, locus YMR223W, strain ubp8, active compounds read low 1.01 | S. cerevisiae deletion strains, locus YMR231W, strain pep5, active compounds read low 1.01 | S. cerevisiae deletion strains, locus YMR307W, strain GAS1, active compounds read low 1.02 | S. cerevisiae deletion strains, locus YNL067W, strain RPL9B, active compounds read low 1.01 | S. cerevisiae deletion strains, locus YNL071W, strain lat1, active compounds read low 1.01 | S. cerevisiae deletion strains, locus YNL153C, strain GIM3, active compounds read low 1.01 | S. cerevisiae deletion strains, locus YNL183C, strain NPR1, active compounds read low 0.98 | S. cerevisiae deletion strains, locus YNL209W, strain ssb2, active compounds read low 1.01 | S. cerevisiae deletion strains, locus YNL233W, strain BNI4, active compounds read low 1.01 | S. cerevisiae deletion strains, locus YNL248C, strain rpa49, active compounds read low 1.03 | S. cerevisiae deletion strains, locus YNL250W, strain rad50, active compounds read low 1.02 | S. cerevisiae deletion strains, locus YNL271C, strain bni1, active compounds read low 1.01 | S. cerevisiae deletion strains, locus YNL298W, strain CLA4, active compounds read low 0.994 | S. cerevisiae deletion strains, locus YNL307C, strain MCK1, active compounds read low 1.01 | S. cerevisiae deletion strains, locus YNL322C, strain KRE1 (second series), active compounds read low 1.01 | S. cerevisiae deletion strains, locus YNR049C, strain mso1, active compounds read low 1.01 | S. cerevisiae deletion strains, locus YNR052C, strain pop2, active compounds read low 1.02 | S. cerevisiae deletion strains, locus YOL006C, strain TOP1, active compounds read low 1.08 | S. cerevisiae deletion strains, locus YOL012C, strain htz1 1.61 | S. cerevisiae deletion strains, locus YOL147C, strain pex11, active compounds read low 1 | S. cerevisiae deletion strains, locus YOR001W, strain rrp6, active compounds read low 1.02 | S. cerevisiae deletion strains, locus YOR061W, strain CKA2, active compounds read low 1.01 | S. cerevisiae deletion strains, locus YOR069W, strain VPS5, active compounds read low 1 | S. cerevisiae deletion strains, locus YOR070C, strain gyp1, active compounds read low 1.02 | S. cerevisiae deletion strains, locus YOR080W, strain dia2, active compounds read low 0.999 | S. cerevisiae deletion strains, locus YOR083W, strain WHI5, active compounds read low 0.979 | S. cerevisiae deletion strains, locus YOR106W, strain vam3, active compounds read low 1 | S. cerevisiae deletion strains, locus YOR136W, strain idh2, active compounds read low 0.998 | S. cerevisiae deletion strains, locus YOR144C, strain elg1, active compounds read low 0.989 | S. cerevisiae deletion strains, locus YOR184W, strain ser1, active compounds read low 0.995 | S. cerevisiae deletion strains, locus YOR231W, strain MKK1, active compounds read low 1.03 | S. cerevisiae deletion strains, locus YOR265W, strain rbl2, active compounds read low 1 | S. cerevisiae deletion strains, locus YOR270C, strain vph1, active compounds read low 1.05 | S. cerevisiae deletion strains, locus YOR290C, strain snf2, active compounds read low 0.979 | S. cerevisiae deletion strains, locus YOR316C, strain cot1, active compounds read low 1 | S. cerevisiae deletion strains, locus YPL051W, strain arl3, active compounds read low 0.999 | S. cerevisiae deletion strains, locus YPL055C, strain LGE1, active compounds read low 1.02 | S. cerevisiae deletion strains, locus YPL078C, strain atp4, active compounds read low 0.978 | S. cerevisiae deletion strains, locus YPL106C, strain sse1, active compounds read low 1.01 | S. cerevisiae deletion strains, locus YPL240C, strain hsp82, active compounds read low 0.999 | S. cerevisiae deletion strains, locus YPL241C, strain CIN2, active compounds read low 1 | S. cerevisiae deletion strains, locus YPL256C, strain CLN2, active compounds read low 1.06 | S. cerevisiae deletion strains, locus YPR119W, strain clb2, active compounds read low 0.999 | S. cerevisiae deletion strains, locus YPR141C, strain kar3, active compounds read low 1 | S. cerevisiae deletion strains, locus YPR163C, strain tif3, active compounds read low 1 | S. cerevisiae deletion strains, locus YPR167C, strain met16, active compounds read low 1.02 | S. cerevisiae deletion strains, strain wtn01, active compounds read low 1.01 | S. cerevisiae strains, strain wild type, active compounds read low 1.02
